In PubChem BioAssay (Tox21):
Inconclusive results are not listed. A call without a number means that no potency is given here. Unmarked numbers belong to inactive results. Active and inactive are the calls of the source. Calls follow the shape of the dose curve; as a rule, active = well fitted curve in the direction sought with a large enough effect in the repeat runs; inconclusive = weak or mixed curves; inactive = no such curve, though single readings can be large; an effect the other way counts as inactive or inconclusive.

Columns and labels:
[1] = qHTS assay to identify small molecule antagonists of the retinoic acid receptor (RAR) signaling pathway (AID 1159552; also: nearly all actives have a fitted effect of over 50% in size)
Procedure, shortened: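 Cells of the C3RL4 line were seeded, incubated overnight, then dosed with compounds in DMSO followed immediately by retinol (1 uM final). Six hours later luciferase detection reagent went in; signal was measured after 30 min at RT.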

[2] = qHTS assay to identify small molecule agonists of the retinoic acid receptor (RAR) signaling pathway (AID 1159553); also: potency is read from the fitted curve at half-maximal effect
Procedure, shortened: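 Cell line C3RL4, RARE luciferase reporter. Treatment: compounds in DMSO, 6 hr, 37 C, 5% CO2, after overnight plating. Detection: luminescence, 30 min RT after reagent.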

[3] = qHTS assay to identify small molecule antagonists of the retinoid acid receptor (RAR) signaling pathway - cell viability counter screen (AID 1159551); also: nearly all actives have a fitted effect of over 35% in size
Procedure, shortened: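 Following overnight attachment, C3RL4 reporter cells received DMSO-dissolved compounds and then retinol (1 uM final). Six hours later at 37 C, ATP content was measured by CellTiter-Glo luminescence.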

[4] = qHTS assay to identify small molecule antagonists of the estrogen related receptor (ERR) signaling pathway from Tox21 library - cell viability counter screen (AID 1224834); also: nearly all actives have a fitted effect of over 30% in size
Procedure, shortened: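 Viability readout (CellTiter-Fluor fluorescence, 30 min at 37 C) multiplexed with the ERR assay; cells treated 17.5 h at 37 C with compounds delivered in DMSO.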

[5] = qHTS assay to identify small molecule antagonists of the estrogen related receptor (ERR) signaling pathway (AID 1224819; also: potency is read from the fitted curve at half-maximal effect; nearly all actives have a fitted effect of over 50% in size)
Procedure, shortened: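 LOPAC library screened for antagonism as reduced One-Glo luminescence in ERR reporter cells (2,000/well). Compounds were added after 6 h pre-incubation and left 18 h at 37C; reading followed a 30 min room-temperature reagent step.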

[6] = qHTS assay to identify small molecule agonists of the estrogen related receptor (ERR) signaling pathway (AID 1224820)
Procedure, shortened: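 ERR reporter cell line (from NTP), 2,000 cells/well, incubated 6 h before compound addition, then 18 h at 37 C. Luminescence measured 30 min after One-Glo reagent at room temperature.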

[7] = qHTS assay to identify small molecule agonists of the estrogen related receptor signaling pathway with the pleiotropic PPARgamma coactivator (PGC) (AID 1224823)
Procedure, shortened: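 PGC/ERR reporter cells seeded 6 h, then exposed to compounds (23 nL in DMSO) for 18 h at 37 C. One-Glo luciferase luminescence read after 30 min at room temperature.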

In the case of `O=C(C1CCCCC1)N1CC(=O)N2CCCc3ccccc3C2C1` (stereo not drawn), the outcome [1] is reported as “inactive” and the Potency [2] is reported as “inactive”.

In the case of `CCCCCCCCNC`, the outcome [3] is reported as “inactive” and the Potency [4] is reported as “inactive”.

With `O=C(O)c1c2ccccc2cc2ccccc12` the outcome [3] was “inactive” and the Potency [4] was “inactive”.

With `S=c1[nH][nH]c(=S)s1` the outcome [3] was “inactive” and the Potency [4] was “inactive”.

For `Nc1ccc(F)cc1F`, the outcome [3] was “inactive” and the Potency [4] was “inactive”.

With `CNc1ccccc1` the outcome [3] was “inactive” and the Potency [4] was “inactive”.

In the case of `C=Cc1ccc(C=C)cc1`, the outcome [3] is reported as “inactive” and the Potency [4] is reported as “inactive”.

In the case of `FC(F)(Cl)C(F)(Cl)Cl`, the outcome [3] is reported as “inactive” and the Potency [4] is reported as “inactive”.

In the case of `COc1ccc(/C(C)=C/C(=O)O)c(OC)c1`, the outcome [3] is reported as “inactive” and the Potency [4] is reported as “inactive”.

In the case of `C[C@H]1C[C@H]2[C@@H]3CCC4=CC(=O)C=C[C@]4(C)[C@@]3(F)[C@@H](O)C[C@]2(C)[C@@]1(O)C(=O)COP(=O)(O)O`, the outcome [3] is reported as “inactive” and the Potency [4] is reported as “inactive”.

In the case of `CCCC1CCOC(C)S1` (stereo not drawn), the outcome [3] is reported as “inactive” and the Potency [4] is reported as “inactive”.

For `Nc1ccccc1Nc1ccccc1`, the outcome [1] was “inactive”.

With `COc1ccc(C(=O)c2ccc(C)cc2)c(O)c1` the outcome [3] was “inactive” and the Potency [4] was “inactive”.

With `FC1(F)C(F)(F)C(F)(F)C2(F)C(F)(C1(F)F)C(F)(F)C(F)(F)C1(F)C(F)(F)C(F)(F)C(F)(F)C(F)(F)C12F` (stereo not drawn) the outcome [3] was “inactive” and the Potency [4] was “inactive”.

With `Cc1cc(SC2=C(O)C[C@@](CCc3ccc(N)cc3)(C(C)C)OC2=O)c(C(C)(C)C)cc1CO` the outcome [3] was “inactive” and the Potency [4] was “inactive”.

For `CCCCCCCCCCCCSC#N`, the outcome [3] was “inactive” and the Potency [4] was “inactive”.

For `CC/C=C\CCO`, the outcome [3] was “inactive” and the Potency [4] was “inactive”.

With `NC(=O)c1ccccc1C(N)=O` the outcome [3] was “inactive” and the Potency [4] was “inactive”.

In the case of `O=P(c1ccccc1)(c1ccccc1)c1ccccc1`, the outcome [3] is reported as “inactive” and the Potency [4] is reported as “inactive”.

For `CC1=CC(=C(c2ccc(N)cc2)c2ccc(N)cc2)C=CC1=N`, the activity, negative = inhibition [1] was -2.67% [at 8.39 µM] and the activation [2] was -1.68% [at 8.36 µM].

For `CC1(C)C(=O)NC(=O)N1CO`, the outcome [3] was “inactive” and the Potency [4] was “inactive”.

With `C=CC(O)CCCCC` (stereo not drawn) the outcome [3] was “inactive” and the Potency [4] was “inactive”.

In the case of `CCn1nc(Cc2ccccc2)cc1C1CCN(C[C@H]2C[C@H](N(C)[C@@H](C(=O)O)C(C)C)C[C@@H]2c2cccc(F)c2)CC1`, the outcome [1] is reported as “inactive” and the Potency [2] is reported as “inactive”.

With `SCCOCCOCCS` the outcome [3] was “inactive” and the Potency [4] was “inactive”.

For `CC(=O)S[C@H](C(=O)N[C@H]1Cc2ccccc2[C@H]2CCC[C@@H](C(=O)O)N2C1=O)C(C)C`, the outcome [3] was “inactive” and the Potency [4] was “inactive”.

In the case of `NCCOCCOCCN`, the outcome [3] is reported as “inactive” and the Potency [4] is reported as “inactive”.

In the case of `CC(O)C(C)O` (stereo not drawn), the outcome [3] is reported as “inactive” and the Potency [4] is reported as “inactive”.

For `CC(C)(O)C(=O)O`, the outcome [1] was “inactive”, the Potency [2] was “inactive” and the Potency [4] was “inactive”.

In the case of `CCc1ccc2c(c1)C(=O)c1ccccc1C2=O`, the outcome [1] is reported as “inactive”, the Potency [2] is reported as 1.72 µM (active) and the Potency [4] is reported as “inactive”.

In the case of `Nc1nc(Cl)nc2c1ncn2[C@H]1C[C@H](O)[C@@H](CO)O1`, the Potency [4] is reported as “inactive”.

In the case of `CCCCOC(=O)CC#N`, the outcome [1] is reported as “inactive” and the Potency [4] is reported as “inactive”.

For `CC(C)(C)c1cc(C=O)cc(C(C)(C)C)c1O`, the Potency [4] was “inactive”.

For `O=C1CCCN1CCO`, the Potency [2] was “inactive” and the Potency [4] was “inactive”.

In the case of `C=CC(=O)OCCCCCCCCCC`, the outcome [1] is reported as “inactive”, the Potency [2] is reported as “inactive” and the Potency [4] is reported as “inactive”.

In the case of `CC(Cc1ccccc1)(NC(=O)CN)c1ccccc1` (stereo not drawn), the outcome [1] is reported as “inactive”, the Potency [2] is reported as “inactive” and the Potency [4] is reported as “inactive”.

For `C1CCN(CN2CCCCC2)CC1`, the Potency [4] was “inactive”.

For `O=C(NC1CCN(CCc2c[nH]c3ccccc23)CC1)c1ccccc1`, the outcome [1] was “inactive”, the Potency [2] was “inactive” and the Potency [4] was “inactive”.

For `COc1cccc([C@H](O)C2CCN(CCc3ccc(F)cc3)CC2)c1OC`, the outcome [1] was “inactive”, the Potency [2] was “inactive” and the Potency [4] was “inactive”.

With `Clc1nc2ccccc2nc1Cl` the Potency [2] was “inactive” and the Potency [4] was “inactive”.

With `[O-][n+]1ccc(Cl)cc1` the outcome [1] was “inactive”, the Potency [2] was “inactive” and the Potency [4] was “inactive”.

In the case of `O=[N+]([O-])c1ccc(Cl)cc1Cl`, the outcome [1] is reported as “inactive”, the Potency [2] is reported as “inactive” and the Potency [4] is reported as “inactive”.

In the case of `CC(C)=CCC[C@H](C)CCO`, the outcome [1] is reported as “inactive”, the Potency [2] is reported as “inactive” and the Potency [4] is reported as “inactive”.

For `N#Cc1ccc(CC(=O)c2cccc(C(F)(F)F)c2)cc1`, the outcome [1] was “inactive”, the Potency [2] was “inactive” and the Potency [4] was “inactive”.

For `COc1cc(C)c(Cc2cnc(N)nc2N)cc1OC`, the outcome [1] was “inactive” and the Potency [4] was “inactive”.

For `Cc1c(N=C=O)cccc1N=C=O`, the outcome [1] was “inactive”, the Potency [2] was “inactive” and the Potency [4] was “inactive”.

In the case of `O=C(O)CCc1nc2ccccc2[nH]1`, the outcome [1] is reported as “inactive”, the Potency [2] is reported as “inactive” and the Potency [4] is reported as “inactive”.

For `O=C(O)c1cccc(C(=O)O)c1C(=O)O`, the outcome [1] was “inactive”, the Potency [2] was “inactive” and the Potency [4] was “inactive”.

With `CC(C)Cc1nccs1` the outcome [1] was “inactive”, the Potency [2] was “inactive” and the Potency [4] was “inactive”.

In the case of `O=C(OCCN1CCOCC1)c1cccnc1Nc1cccc(C(F)(F)F)c1`, the Potency [4] is reported as “inactive”.

For `CC(=O)OCC(=O)[C@@]1(O)CC[C@H]2[C@@H]3CCC4=CC(=O)C=C[C@]4(C)[C@@]3(F)[C@@H](O)C[C@@]21C`, the Potency [4] was “inactive”.

For `Cc1nc2sccn2c(=O)c1CCN1CCC(=C(c2ccc(F)cc2)c2ccc(F)cc2)CC1`, the outcome [1] was “inactive”, the Potency [2] was “inactive” and the Potency [5] was 19.6 µM (active). The outcome [6] was “inactive”, the outcome [7] was “inactive” and the Potency [4] was “inactive”.

With `CCCc1ccc(OC)cc1` the outcome [1] was “inactive”, the Potency [2] was “inactive” and the Potency [4] was “inactive”.

In the case of `OCCCO`, the outcome [1] is reported as “inactive” and the Potency [4] is reported as “inactive”.

For `C/C(=C\C(C)CC(C)CC(C)C)C1CC(=O)OC1=O` (stereo not drawn), the Potency [4] was “inactive”.

In the case of `COc1cc(CNC(=O)CCCC/C=C/C(C)C)ccc1O`, the outcome [1] is reported as “inactive” and the Potency [4] is reported as “inactive”.

In the case of `O=[N+]([O-])c1cccc(I)c1`, the outcome [1] is reported as “inactive”, the Potency [2] is reported as “inactive” and the Potency [4] is reported as “inactive”.

For `CCCCC(CC)COCCC#N` (stereo not drawn), the Potency [4] was “inactive”.

For `Cc1c(Nc2ncccc2C(=O)O)cccc1C(F)(F)F`, the outcome [1] was “inactive” and the Potency [4] was “inactive”.
